A selection: hits, their analogues and other compounds. The true share with any hit is near 11%.
HEK cytotox: cytotoxic compounds in HEK 293 cells; 6.6% of 94,000 active; AID 1345083; Potency, µM (doses to about 115 µM), hits mostly inhibitors; HEK 293 viability, ATP luminescence (CellTiter-Glo), 48-72 h; also: nearly all actives have a fitted effect of over 60% in size
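Luminescence from cellular ATP, measured with CellTiter-Glo, indicates HEK 293 viability. Cells plated at 250 cells/well are treated with compound for 48 or 72 hr at 37 degree Celsius before reagent addition.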
NIH3T3 tox: NIH 3T3 cell cytotoxicity; NIH 3T3 viability, CellTiter-Glo ATP luminescence, 48-72 h; Potency, µM (doses to about 96.7 µM), hits mostly inhibitors; 4.3% of 94,000 active; also: nearly all actives have a fitted effect of over 55% in size
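Luminescent ATP readout (CellTiter-Glo, 10 min RT) after 48 or 72 hr compound exposure of NIH 3T3 cells seeded at 400 cells/well in 1536-well format; quantitative HTS.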
hNpr1 antagonist: human Npr1 receptor antagonism; P16066; HEK293 hNpr1 GloSensor cGMP, ANP-stimulated luminescence; Potency, µM (highest dose often 46.3 µM), usual class: inhibitors; 1.6% of 76,000 active; calls by dose curve; also: nearly all actives have a fitted effect of over 60% in size
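Compound pre-incubated 30 min at room temperature on GloSensor-loaded HEK293 cells stably carrying hNpr1 and the pGS-40F cGMP biosensor. Stimulation uses hNppA at 0.1 nM final; luminescence is taken at baseline and 20 min post-agonist.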
Luciferase inh: Photinus pyralis luciferase inhibition; P08659; purified P. pyralis luciferase, luminescence, biochemical; Potency, µM (highest dose often 115 µM), usual class: inhibitors; 2.5% of 76,000 active; also: nearly all actives have a fitted effect of over 65% in size
Target sequence (P08659 whole entry, looked up): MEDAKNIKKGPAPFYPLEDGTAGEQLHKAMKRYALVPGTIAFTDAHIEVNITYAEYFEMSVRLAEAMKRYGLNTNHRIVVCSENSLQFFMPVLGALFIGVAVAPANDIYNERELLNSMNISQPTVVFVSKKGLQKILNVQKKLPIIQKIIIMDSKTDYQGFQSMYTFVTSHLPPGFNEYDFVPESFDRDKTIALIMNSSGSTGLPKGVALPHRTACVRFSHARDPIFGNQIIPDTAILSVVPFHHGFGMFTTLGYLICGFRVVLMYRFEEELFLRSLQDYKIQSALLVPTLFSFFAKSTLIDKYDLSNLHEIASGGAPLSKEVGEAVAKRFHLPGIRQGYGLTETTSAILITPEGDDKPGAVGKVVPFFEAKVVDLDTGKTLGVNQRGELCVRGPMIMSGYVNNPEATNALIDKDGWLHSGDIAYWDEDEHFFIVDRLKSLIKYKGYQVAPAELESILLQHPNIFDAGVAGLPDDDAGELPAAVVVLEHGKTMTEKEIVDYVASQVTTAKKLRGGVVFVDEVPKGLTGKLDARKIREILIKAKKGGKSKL
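Purified P. pyralis luciferase (10nM final) in 50mM Tris acetate pH 7.5, 10mM Mg acetate, 0.01% Tween-20, 0.05% BSA with 10uM D-luciferin and 10uM ATP. Compounds titrated qHTS. Luminescence imaged on CCD.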
Numbers stand for hits; – = inactive; ? = inconclusive; · = not tested or not shown. Unless noted, calls follow the shape of the dose curve; as a rule, active = well fitted curve in the direction sought with a large enough effect; inconclusive = small, poorly fitted or top-dose-only effect, or another doubt; inactive = no such curve, though single readings can be large; an effect the other way counts as inactive or inconclusive.

SMILES	HEK cytotox	NIH3T3 tox	hNpr1 antagonist	Luciferase inh
COc1cccc(Nc2ncc3c(n2)C(C)(C(=O)NCc2ccc4c(c2)OCO4)CC3)c1 (centres undefined)	32µM	?	?	–
COc1cc2c(cc1-c1ccc(OC(F)(F)F)cc1)OCC(C)(C)CC2CO (centres undefined)	22µM	?	·	·
Cc1nnc2ccc(N3CCC(NC(=O)Cc4cccc(Cl)c4)C3)nn12 (centres undefined)	–	?	·	·
O=C(Nc1cccnc1)c1ccc2c(c1)OCCN(c1cccc(OC(F)(F)F)c1)C2	28µM	?	?	–
COc1ccc(CN2C(=O)[C@H](OC)[C@@H]2C2=CCN(C(=O)c3cccc(C#N)c3)CC2)cc1	–	–	·	·
COc1ccccc1Cc1nc(-c2nnn3c2COC(c2ccc(C)cc2)C3)no1 (centres undefined)	–	?	–	–
N#Cc1cccc(CN2CCC3(CC2)COCCN3C(=O)OCc2ccccc2)c1	?	?	–	–
COc1cccc(-c2ncc3c(n2)OCCN(Cc2ccc(F)cc2F)C3=O)c1F	?	–	–	16µM
O=C(NCc1ccccc1)C1CCCN1C(=O)c1cccc(-c2cccnc2)c1 (centres undefined)	–	–	·	·
CC(C)CNc1ccc2c(n1)C(C)(C(=O)NC1CC1)CN(Cc1ccccc1)C2 (centres undefined)	63µM	?	–	–
O=C(C1CC1)N1CCC(c2nn(-c3ccccc3)c(=O)[nH]2)CC1	–	–	–	–
COc1ccc2nc(C[C@@H]3C[C@@H](C(C)C)[C@H](CNC(=O)C4CCCCC4)C=C3C)[nH]c2c1	50µM	56µM	–	–
S=C(Nc1cccc2ccccc12)N[C@H]1CO[C@H]2[C@@H]1OC[C@H]2OCc1ccccc1	63.1µM	?	?	–
COc1ncccc1CN1CCCn2nc(C)c(-c3ccccc3C(C)C)c21	50.1µM	44.7µM	–	–
O=C(C1CCCC1)N1CCN(c2nccc(Nc3ccccc3Cl)n2)CC1	?	14µM	·	·
COc1cccc(CNC(=O)c2c(C)oc3ccn(Cc4ccc(F)cc4)c(=O)c23)c1	40µM	?	–	–
Cc1nn(-c2ccccc2)c2c1C(C1CC1)N(C1CCCN(C(=O)C3CC3)C1)C2=O (centres undefined)	–	–	·	·
Cc1cn2nc(C(=O)Nc3ccc(N(C)C)cc3)cc2c(N(C)Cc2ccccc2)n1	?	?	–	2.5µM
O=C(NCc1cccs1)C1CCN(C(=O)c2ccc(-c3cncnc3)cc2)CC1	–	–	·	·
Cc1ccccc1CCC1CCCN(S(=O)(=O)c2cccnc2)C1 (centres undefined)	?	?	–	–
CC(=O)N1Cc2ccccc2CC2(CCN(CC3CCCCC3)CC2)C1	–	–	·	·
Cc1ccc(-c2noc([C@@H]3C[C@@H](O)CN3Cc3ncc[nH]3)n2)cc1F	?	?	–	25µM
CCCCN1C(=O)c2ccccc2C(C(=O)Nc2ccccn2)C12CCCC2 (centres undefined)	?	?	–	–
CN(C)c1ccc(C(=O)N2CCC(n3cc(-c4nc(-c5ccccc5)no4)nn3)C2)cc1 (centres undefined)	44.7µM	?	–	?
O=C(Cc1c[nH]c2ncc(-c3ccc(Oc4ccccc4)cc3)cc12)NCc1cccnc1	40µM	?	?	–
SMILES	HEK cytotox	NIH3T3 tox	hNpr1 antagonist	Luciferase inh
O=C(CCn1ccn2nc3c(c2c1=O)CCCC3)Nc1cccc(C(F)(F)F)c1	?	–	–	–
Fc1ccc(-c2ccc3ncc(Nc4ccc5c(c4)OCO5)n3n2)cc1	79µM	?	–	–
Cc1ccc(C)c(-c2cc3c(=O)n(CCNC(=O)c4ccc5ccccc5n4)ccn3n2)c1	35µM	?	–	–
COc1ccc(-c2nc(C3CC3)nc3c2CN([S+](=O)([O-])c2cccs2)CC3)cc1	–	?	·	·
Cc1nonc1CN1CCN(c2cc(C3CC(N)C3)nc(N)n2)CC1 (centres undefined)	–	–	–	–
CC(=O)N[C@H]1C[C@@H](Cc2cc(CN3CCCCC3)on2)C1(C)C	–	?	–	–
O=C1Nc2ccc(-c3cccc(C(F)(F)F)c3)cc2C(=O)N2CCN(C(=O)c3cccc(F)c3)C[C@H]12	31.6µM	?	–	?
N#Cc1cccc(CN2CC[C@@H]3OCC(=O)N(Cc4c[nH]c5ccccc45)[C@H]3CC2)c1	100µM	?	–	–
CCc1cccc2c(C(CC(=O)NCc3ccc4c(c3)OCO4)c3ccc(OC)c(OC)c3)c[nH]c12 (centres undefined)	35µM	?	–	–
CCOC(=O)C1CCCN(C(=O)C2CCc3nnc(-c4cccc(C(F)(F)F)c4)n32)C1 (centres undefined)	–	?	·	·
COc1ccc(CC(=O)N2CCC3(CC2)CC(=O)N(c2ccccc2)c2ccccc2O3)cc1	?	–	–	–
CCOc1cccc2c1OC[C@@H]1CN(CC)C(=O)CCN(C(=O)c3cccc(OC)c3)[C@H]21	?	–	·	·
Cc1ccccc1C(=O)N1CCC2(CC1)CCN(CCc1ccccc1)c1ccccc1O2	28µM	?	–	–
Cc1ccc(CNC(=O)c2ccc3c(c2)CN(Cc2cncs2)CCO3)cc1	?	–	–	–
O=C(COc1ccc(F)cc1)N1CCCN(c2cc(-c3ccc(Br)cc3)[nH]n2)CC1	44.7µM	?	?	–
O=C(NCC1Cn2cccc2CN1Cc1ccccc1)c1ccc2cc[nH]c2c1 (centres undefined)	79µM	?	–	–
Cc1ccc(C(=O)N2CCC(C(=O)N3CCC4(CC3)CC(=O)Nc3ccccc3O4)CC2)cc1	?	–	·	·
O=C1Nc2ccc(-c3cccc(C(F)(F)F)c3)cc2C(=O)N2CCN(C(=O)c3cccnc3)C[C@H]12	?	–	–	–
COc1ccc(NC(=O)C2(C)CCc3cnc(NCc4ccccc4)nc32)cn1 (centres undefined)	?	13µM	–	–
COc1ccc(Nc2cnc3ccc(-c4ccccc4)nn23)cc1	71µM	?	–	?
CC(C)Nc1nccc(C2(c3ccccc3Cl)CCNCC2)n1	?	–	–	–
Cn1cc(CN2CC3(COCC(=O)N(Cc4cccc(OC(F)(F)F)c4)C3)C2)cn1	?	–	–	–
O=C(NC1CCCC1)C1CCCN(Cc2cccc(-c3cccs3)c2)C1 (centres undefined)	44.7µM	?	·	·
CC1=C[C@@H](CNS(C)(=O)=O)[C@H](C(C)C)C[C@H]1Cc1nnc(-c2ccccc2F)o1	?	?	–	–
CCN(CC)c1cc(CCC(=O)NCc2ccccc2OC)ccn1	–	–	–	–
COc1cccc(CCC2CCCN(C(=O)c3ccsc3)C2)c1 (centres undefined)	?	?	–	–
